In the library only some 4.6% were active in any assay of this set; here they are far more common.
HSF1 inh: HSF1 inhibitors in luciferase reporter cells, primary screen, cell-based, NIH3T3, luminescence; NIH3T3-HGL HSE-luciferase, MG132-induced, luminescence 8 h; hits give low values; activity change, negative = inhibition, % at 7.5 µM (by protocol); actives 0.77% (n = 300,000); AID 2098, 2009;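 active = more than half of replicate wells show activity change below -50%, luminescence cut by over half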;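 note: luciferase reports HSF-1 transcriptional activity via heat shock element; 0% = median of DMSO wells and -100% = zero luminescence signal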
HSF-1 act: HSF-1 activators, primary screen, NIH3T3-HGL cells, MG132 stress, luminescence, single point; NIH3T3-HGL HSF-1 luciferase reporter, 8 h; 100% = twice DMSO control signal; activation, % at 9 µM; actives 1.7% (n = 300,000);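 active = mean replicate activation of at least 50% with a set share of replicates each reaching 50%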;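 note: 0% = median of the neutral control wells and 100% = twice that signal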
GAA850 FXN act: FXN promoter activators, primary screen, cell-based, luciferase luminescence, HEK293 lucGAA850; AID 540364, 2011; HEK293 lucGAA850 FXN promoter luciferase reporter, 24 h; percent of 10 µM SAHA response; actives 0.56% (n = 360,000); activation, % at 6 µM;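 active = activation above the average of all compounds screened plus 3 SD, cutoff fixed separately per campaign, cut at about 7.5% in these data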;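 note: 0% = DMSO wells and 100% = 10 µM SAHA wells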
AHR activator: AHR activators, primary screen, cell-based, luminescence, luciferase reporter, human; activation, % at 5 µM; Aryl hydrocarbon receptor (Homo sapiens), P35869; actives 2.5% (n = 320,000); AHR-responsive luciferase reporter cells; in the data active = activation above about 47%;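 note: 0% = vehicle wells and 100% = reference agonist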
AHR act cf: AHR activators, confirmation, cell-based, luminescence, luciferase reporter, human; shares compounds with AHR activator; human cells, AHR-responsive luciferase reporter; activation, % at 9 µM; actives 87% (n = 2,300); in the data active = activation above about 49%;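 note: HepG2 hepatoma cells carrying a DRE-driven firefly luciferase reporter; 0% = vehicle wells and 100% = reference agonist wells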
PXR counter: human PXR activators, counter-screen for AHR activator project, cell-based, luciferase luminescence; shares compounds with AHR activator; cell-based PXR reporter; activation, % at 11.6 µM; actives 88% (n = 2,300); AID 434939, 2010; in the data active = activation above about 11%;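 note: human hepatoma DPX-2 cells expressing full-length human PXR; 0% = DMSO and 100% = reference agonist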
Target sequence (O75469 whole entry, looked up): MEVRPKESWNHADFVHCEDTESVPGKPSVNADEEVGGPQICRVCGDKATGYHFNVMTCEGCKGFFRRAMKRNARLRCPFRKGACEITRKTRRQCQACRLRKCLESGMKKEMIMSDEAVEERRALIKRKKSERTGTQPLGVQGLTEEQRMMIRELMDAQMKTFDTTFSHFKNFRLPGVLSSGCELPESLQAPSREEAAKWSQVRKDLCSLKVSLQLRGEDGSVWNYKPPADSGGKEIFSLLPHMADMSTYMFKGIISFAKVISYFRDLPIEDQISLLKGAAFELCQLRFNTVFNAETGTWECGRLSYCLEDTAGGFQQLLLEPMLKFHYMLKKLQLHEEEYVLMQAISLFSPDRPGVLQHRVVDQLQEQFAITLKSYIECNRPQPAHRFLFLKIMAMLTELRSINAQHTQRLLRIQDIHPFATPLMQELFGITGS
Starred values were filed as active, the others as inactive; u = inconclusive; x = no result given.

SMILES | HSF1 inh | HSF-1 act | GAA850 FXN act | AHR activator | AHR act cf | PXR counter
CCN(CC)S(=O)(=O)c1ccc(C(=O)OCn2c(SC)nnc(C)c2=O)cc1 | -2 | -3 | 1 | -1 | x | x
C=CCn1cc(/C=C2/NC(=O)NC2=O)c2ccccc21 | 0 | -2 | 2 | 97* | 91* | 35*
Cc1cc(C)nc(NC(=O)c2cc(-c3ccc4c(c3)OCO4)nc3ccccc23)c1 | 3 | -18 | 1 | 89* | 78* | 44*
S=C(NCc1ccco1)Nc1ccc(Br)cn1 | 10 | 24 | 1 | 81* | 59* | 17*
COCCCNc1nc(-c2ccncc2)nc2ccccc12 | -3 | -5 | 3 | 88* | 103* | 56*
O=C(NCCCN1CCOCC1)c1ccc(Cl)c([N+](=O)[O-])c1 | -3 | -2 | 1 | -2 | x | x
Cc1ccc(Nc2nc3c([nH]2)c(=O)n(C)c(=O)n3C)cc1 | -1 | 0 | -1 | 34 | x | x
CCn1c2ccccc2c2cc(NC(=O)c3cccc([N+](=O)[O-])c3)ccc21 | 15 | 4 | 0 | 86* | 89* | 33*
c1ccc(Nc2nc(-c3ccccn3)cs2)cc1 | 23 | 41 | 2 | 116* | 53* | x
COc1cc(NC(=O)c2ccnn2C)c(OC)cc1Cl | 0 | 19 | 1 | 129* | 135* | 23*
CC(=O)Cc1cc(O)c2ccccc2c1OC(=O)c1ccccc1 | 19 | u | 0 | 93* | 98* | 16*
Cc1c(CC(=O)N2CCN(C(=O)C3COc4ccccc4O3)CC2)c(=O)oc2cc(O)cc(O)c12 (stereo unspecified) | -1 | -4 | 0 | 1 | x | x
Nc1nc(NCC2CCCO2)nc(Nc2cccc(Cl)c2)c1[N+](=O)[O-] (stereo unspecified) | 0 | 18 | 3 | 99* | 27 | 16*
COc1ccc2oc(C(=O)OC(C)C(=O)N(C)c3ccccc3)c(C)c2c1 (stereo unspecified) | 7 | 20 | 1 | -2 | x | x
CC(C)(C)n1nnnc1CN(Cc1ccco1)Cc1cc2cc3c(cc2[nH]c1=O)OCO3 | -8 | 5 | 1 | 111* | 96* | 197*
CC(=O)Oc1ccc(-c2nc(-c3cccnc3)no2)cc1 | 22 | 35 | 0 | 0 | x | x
c1ccc(-c2nc3cc4ccccc4cc3[nH]2)nc1 | -16 | -6 | 0 | 114* | 44 | 23*
COc1cc2c(cc1OC)-c1cc(Nc3ccc(C(=O)O)cc3)nc(=O)n1CC2 | -3 | 0 | 1 | 1 | x | x
COc1cccc2c(=O)c3cccc(N)c3[nH]c12 | -3 | 0 | 2 | 80* | 60* | x
C=CCn1c(O)c(C=Nc2ccc(CN3CCCCC3)cc2)c(=O)[nH]c1=S | 1 | 21 | 1 | 5 | x | x
CNc1nc(N)c([N+](=O)[O-])c(Nc2ccccc2OC)n1 | 6 | 32 | 2 | 107* | 93* | 18*
O=C(Nc1ccc(Oc2cccnc2)cc1)c1ccccc1Cl | x | x | 0 | 2 | x | x
O=C(NNS(=O)(=O)c1ccccc1)c1sccc1-n1cccc1 | 6 | 7 | -1 | 2 | x | x
CCOC(=O)c1sc(NC(=O)c2cccs2)cc1C | 18 | u | 2 | -3 | x | x
CC(=O)c1cc(F)ccc1OCC(=O)Nc1ccc2c(c1)OCO2 | x | x | 4 | 94* | 105* | 29*
SMILES | HSF1 inh | HSF-1 act | GAA850 FXN act | AHR activator | AHR act cf | PXR counter
COc1ccc(C2=NN(C(C#N)c3ccc(OC)c(OC)c3)C(c3ccccc3)C2)cc1 (stereo unspecified) | 32 | 90* | 3 | 107* | 74* | 21*
Cc1cccc(NC(=O)c2cnc3sccn3c2=O)n1 | 11 | 6 | 3 | 168* | 135* | 14*
C=CCn1c(=N)n(CC(=O)c2ccccc2)c2ccccc21 | 2 | 23 | -1 | 102* | 88* | 47*
COc1cccc(-c2nn(C)c3sc(C(=O)NCc4ccco4)cc23)c1 | 24 | 36 | 2 | 95* | 130* | 44*
O=c1c2[nH]c3ccc(F)cc3c2ncn1CCCn1ccnc1 | 17 | 8 | -1 | 96* | 81* | 18*
COc1ccc(-c2nc(C(N)=O)c3[nH]c(=O)n(-c4cccc(C)c4)c3n2)c(OC)c1 | 0 | -1 | 3 | 98* | 67* | 20*
NC(=O)c1cc([N+](=O)[O-])ccc1NCc1cccnc1 | 5 | 7 | 6 | 16 | x | x
CCn1cc(Cl)c(C(=O)NNC(=O)CCn2ccc([N+](=O)[O-])n2)n1 | -2 | 17 | 0 | 1 | x | x
CC(O)c1cc2c(s1)c1cnn(Cc3ccccc3F)c(=O)c1n2C (stereo unspecified) | x | x | 1 | 3 | x | x
CN1C2C=C3C(C#N)=C(N)C(C#N)(C#N)C(c4ccc(Br)cc4)C3C1CC2 (stereo unspecified) | 3 | 0 | -4 | 110* | 79* | 107*
NC1=NC(=O)/C(=C/c2ccc(-c3ccc(S(N)(=O)=O)cc3)o2)S1 | -9 | -10 | -2 | 121* | 88* | 16*
CC(=O)N(Cc1ccco1)c1nc(C(=O)Nc2ccc(Cl)cc2)c(C)s1 | 15 | 53* | 0 | 90* | 66* | 63*
N/C(=N\OC(=O)c1ccc(Cl)cc1[N+](=O)[O-])c1cccnc1 | 19 | 45 | 5 | 90* | 91* | 15*
CCc1nn(C(CC)C(=O)NCc2cccs2)c(=O)c2cc3occc3n12 (stereo unspecified) | 11 | -2 | 2 | 0 | x | x
CCOc1nc(Nc2ccc(OC)cc2)nc(N2CCOCC2)n1 | -7 | -3 | -2 | 24 | x | x
NC(=Nc1ccccc1)NC(=O)c1nc(Cl)c(N)nc1N | 6 | -9 | 6 | 86* | 30 | 35*
N/C(=N\c1nc2ccccc2o1)NC(=O)c1ccccc1 | 21 | 26 | 1 | 184* | 180* | 94*
Nc1c(C(=O)NCC2CCCO2)sc(=S)n1-c1ccccc1 (stereo unspecified) | 9 | 19 | 3 | 3 | x | x
Cc1[nH]c2ccccc2c1/C=N/NC(=O)Nc1ccccc1 | -1 | 19 | 5 | 95* | 136* | 46*
Cc1ccc(/C=N/NC(=O)c2cccs2)s1 | 14 | 43 | 5 | 130* | 45 | 28*
Cc1ccc(S(=O)(=O)N2CCCCC2)cc1C(=O)N1CCCC1 | 3 | 13 | 2 | -2 | x | x
CC1CCc2c(sc3ncn4c(SCC(=O)NCc5ccco5)nnc4c23)C1 (stereo unspecified) | -1 | -8 | 4 | 0 | x | x
Cc1ccc(Nc2cc(C)nc3nc(C)nn23)cc1 | -5 | -6 | 0 | 124* | 14 | 9
N#C/C(=C\c1cccs1)C(=O)N1CCOCC1 | 3 | 20 | -1 | -2 | x | x
O=C(Nc1ccc(Br)cc1)c1cnc[nH]1 | 10 | -2 | 4 | 109* | 68* | 18*

Source: PubChem BioAssay
